High-throughput results as filed in PubChem BioAssay.
TDP1 cell CPT = DT40-hTDP1 cell growth loss with CPT | chicken DT40 Tdp1-/-;hTDP1 cells + 20 nM CPT, ATP luminescence, 48 h | hit rate 12% among 420,000 | Potency, µM (highest dose often 46.2 µM), for inactives: at the top dose activity change, negative = growth inhibition, usual class: inhibitors; further: on the % scale 0 is the no-effect control and ±100 the full control effect; nearly all actives have a fitted effect of over 55% in size
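Chicken DT40 Tdp1-/- cells complemented with human TDP1, 400 cells/well, exposed to compounds plus 20 nM camptothecin for at least 48 h at 37 C; viability read as ATP content by CellTiter-Glo luminescence.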
ClpP mod = qHTS Assay for Activators of ClpP; ATP-dependent Clp protease proteolytic subunit (Bacillus subtilis (strain 168)), P80244; purified B. subtilis ClpP, FRET peptide cleavage, 20 min; Potency, µM (titrated, usually from 57.5 µM), inactives show at the top dose activity change, negative = active; hit rate 1.9% among 340,000; active means well fitted falling curve with a large enough effect; inconclusive means small, poorly fitted or top-dose-only effect; inactive means no such curve, though single readings can be large or run the other way; further: the source files actives as falling curves though it sought activators and does not explain the sign; nearly all actives have a fitted effect of over 65% in size
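Buffer: 100 mM Tris/HCl pH8, 100 mM KCl, 0.05% low protease BSA, 2.5% glycerol, 0.01% Tween-20. ClpP 10 microg/mL final; 20 min RT; delta FRET normalized to ADEP and DMSO controls.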
DT40 TDP1 no CPT = qHTS for Inhibitors of human tyrosyl-DNA phosphodiesterase 1 (TDP1): qHTS in cells in absence of CPT. hit rate 15% among 420,000. DT40 Tdp1-/- hTDP1 cells, no CPT, ATP luminescence, 48 h. Potency, µM (top dose mostly 46.2 µM), without a hit: top-dose activity change, negative = growth inhibition, actives largely listed as inhibitors; further: on the % scale 0 is the no-effect control and ±100 the full control effect; nearly all actives have a fitted effect of over 55% in size
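Cells were dispensed at 400 per well, compounds added by pin tool, plates incubated ≥48 hr at 37 °C, then CellTiter-Glo added for 30 min at room temperature before luminescence reading. Line: DT40 Tdp1-/- complemented with hTDP1; camptothecin omitted.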
TDP1 inh = inhibitors of human tyrosyl-DNA phosphodiesterase TDP1; Q9NUW8; recombinant TDP1, AlphaScreen DNA substrate cleavage; Potency, µM (doses to about 130 µM), for the others: at the highest dose activity change, negative = inhibition, most hits filed as inhibitors; hit rate 0.28% among 350,000; AID 485290; further: on the % scale 0 is the no-effect control and ±100 the full control effect; nearly all actives have a fitted effect of over 40% in size
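Enzyme-compound mixtures sat 15 min at room temperature, followed by a 5 min reaction with 15 nM final substrate and 10 min with AlphaScreen beads. Recombinant human Tdp1 was used at 1 nM final.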
* hit, by the source's call; [ ] = dose if it differs, or a comment. Sampled rows, rich in hits. Any-hit rate of the full collection: about 17%. Unless noted, the call rests on the fitted dose curve; in most records, active means well fitted curve in the direction sought with a large enough effect; inconclusive means small, poorly fitted or top-dose-only effect, or another doubt; inactive means no such curve, though single readings can be large; an effect the other way counts as inactive or inconclusive. Potency means the concentration at half of the fitted maximal effect.

Cc1nn(CCCC(=O)NCc2ccccc2)c(=O)c2cc3sccc3n12 was read as TDP1 cell CPT 1%, ClpP mod -4%, DT40 TDP1 no CPT -27% and TDP1 inh 4%.
`CCN1CCN(c2nc(Nc3cccc(C)c3)nc(N)c2[N+](=O)[O-])CC1` gave TDP1 cell CPT inconclusive, ClpP mod -2%, DT40 TDP1 no CPT 18µM* and TDP1 inh 8%.
Screening Cc1ccc(S(=O)ONc2cccc(NOS(=O)c3ccc(C)cc3)c2)cc1 (stereo not drawn) returned TDP1 cell CPT inconclusive, ClpP mod -1% and DT40 TDP1 no CPT inconclusive.
For O=C(CSc1nc(-c2ccccc2)c(-c2ccccc2)[nH]1)Nc1ccc2c(c1)OCO2 the results were TDP1 cell CPT inconclusive, ClpP mod 25µM*, DT40 TDP1 no CPT 13µM* and TDP1 inh 0%.
For CC(O)(c1ccccc1)c1nc(-c2ccc(Cl)cc2)cs1 (stereo not drawn) the results were TDP1 cell CPT inconclusive, ClpP mod -4% and DT40 TDP1 no CPT inconclusive.
For COCCNC(=S)N/N=C(\C)c1ccccc1O the results were TDP1 cell CPT 0.026µM*, ClpP mod inconclusive, DT40 TDP1 no CPT 0.082µM* and TDP1 inh 8%.
For COCCNC(=O)C1(C)CCCN(C(=O)c2ccc(F)c(Cl)c2)C1 (stereo not drawn) the results were TDP1 cell CPT 0%, ClpP mod 0% and DT40 TDP1 no CPT 0%.
`O=C(NC(=S)Nc1nc2c(s1)CCCC2)c1ccccc1` gave TDP1 cell CPT inconclusive, ClpP mod -1%, DT40 TDP1 no CPT 29µM* and TDP1 inh 3%.
`COc1ccc(OCCN2CCC(C(=O)NC(c3ccccn3)c3ccccc3OC)CC2)cc1` (stereo not drawn) gave TDP1 cell CPT inconclusive, ClpP mod 0% and DT40 TDP1 no CPT -20%.
OCCC1CN(Cc2nc(-c3ccccc3)cs2)CCN1Cc1ccc(F)cc1 (stereo not drawn) was read as TDP1 cell CPT 23µM*, ClpP mod 1%, DT40 TDP1 no CPT 16µM* and TDP1 inh 8%.
Screening Cc1nc(SCc2nc3c(O)cccc3[nH]2)c2oc3ccccc3c2n1 returned TDP1 inh 0%.
For CCOc1ccc(S(=O)(=O)Nc2nc3ccccc3nc2Nc2ccc(N3CCOCC3)cc2)cc1 the results were TDP1 cell CPT inconclusive, ClpP mod 10%, DT40 TDP1 no CPT inconclusive and TDP1 inh 2%.
`CCOc1ccc(N(C)C(=O)c2oc(=O)c3ccccc3c2-c2ccccc2)cc1` gave TDP1 cell CPT 18µM*, ClpP mod -1%, DT40 TDP1 no CPT 15µM* and TDP1 inh 7%.
`CC(CCc1ccccc1)NC(=O)CCc1cn(C)c2ccccc12` (stereo not drawn) gave TDP1 cell CPT -1% and DT40 TDP1 no CPT 18µM*.
COC(=O)C1=C(C(=O)OC)N2C=CC=CC2(C)C(C(=O)OC)=C1C(=O)OC (stereo not drawn) was read as TDP1 cell CPT -11%, ClpP mod 2.8µM*, DT40 TDP1 no CPT -14% and TDP1 inh -3%.
CC(CN(C)C)CN1c2ccccc2S(=O)(=O)c2ccccc21 (stereo not drawn) was read as TDP1 cell CPT -3% and DT40 TDP1 no CPT -11%.
CC(C)(C)c1cc(=O)n2c(C#N)c(C#N)nc2[nH]1 was read as TDP1 cell CPT 18%, ClpP mod 28µM*, DT40 TDP1 no CPT -10% and TDP1 inh -5%.
`O=C1CC(N2CCN(Cc3ccccc3)CC2)C(=O)N1c1ccccc1` (stereo not drawn) gave TDP1 cell CPT 2%, ClpP mod -1%, DT40 TDP1 no CPT -2% and TDP1 inh 1%.
COc1ccc(-c2coc3ccc(OC4OC(COC(C)=O)C(OC(C)=O)C(OC(C)=O)C4OC(C)=O)cc3c2=O)cc1 (stereo not drawn) was read as TDP1 cell CPT 2.7µM*, DT40 TDP1 no CPT 1.1µM* and TDP1 inh 7%.
For CCOC(=O)/C(=N/Nc1ccc(C)cc1)S(=O)(=O)c1ccc(Cl)cc1 the results were TDP1 cell CPT 16µM*, ClpP mod 1%, DT40 TDP1 no CPT inconclusive and TDP1 inh 5%.
Screening CCOc1cccc(C2C=C(c3ccc4c(c3)OCO4)NC(c3ccc(Br)cc3)N2)c1O (stereo not drawn) returned TDP1 cell CPT inconclusive, ClpP mod -1%, DT40 TDP1 no CPT 16µM* and TDP1 inh 3%.
Screening CC(CCN1CCN(c2ccccc2)CC1)c1ccccc1 (stereo not drawn) returned TDP1 cell CPT 5% and DT40 TDP1 no CPT inconclusive.
CCn1c(=O)c2cc(C(=O)NC3CCC(C)CC3)sc2c2ccccc21 (stereo not drawn) was read as TDP1 cell CPT 16µM*, ClpP mod 3%, DT40 TDP1 no CPT -85% and TDP1 inh 1%.
Screening Cc1cccc(Oc2nc3ccccn3c(=O)c2/C=C(\C#N)c2nc3ccccc3s2)c1C returned TDP1 cell CPT 21µM*, ClpP mod 4%, DT40 TDP1 no CPT 4.6µM* and TDP1 inh -6%.
CC(=C/C(=O)O)/C=C/c1ccco1 was read as TDP1 cell CPT 6.5µM*, ClpP mod -1%, DT40 TDP1 no CPT 7.3µM* and TDP1 inh -8%.
Screening COc1ccc(-c2cc(C(F)(F)F)n3nc(C(=O)N(C)Cc4ccccc4)cc3n2)cc1OC returned TDP1 cell CPT 16µM*, ClpP mod -11%, DT40 TDP1 no CPT inconclusive and TDP1 inh 8%.
For CC(=O)N1CCCc2ccc(NS(=O)(=O)c3ccc(C)cc3)cc21 the results were TDP1 cell CPT inconclusive, ClpP mod 1%, DT40 TDP1 no CPT 26µM* and TDP1 inh -2%.
COc1cccc(-c2ccc3ncnc(NCc4cccnc4)c3c2)c1 was read as TDP1 cell CPT 12µM*, DT40 TDP1 no CPT inconclusive and TDP1 inh 4%.
`Cc1ccc(N(CCC#N)C(=O)COC(=O)C2=COCCO2)cc1` gave TDP1 cell CPT 3%, ClpP mod -26%, DT40 TDP1 no CPT 8% and TDP1 inh 2%[0.505 µM].
CCCCc1c(-c2ccccc2OC)ncn1CCc1cccc(Cl)c1 was read as TDP1 cell CPT 16µM*, ClpP mod -5% and DT40 TDP1 no CPT 21µM*.
Screening CCc1ccc(-c2cc(C)no2)cc1S(=O)(=O)N1CCC(C)CC1 returned TDP1 cell CPT inconclusive, ClpP mod 0%, DT40 TDP1 no CPT 23µM* and TDP1 inh -8%.
Screening CC1CCC(NC(=O)C2CCC(CNS(=O)(=O)c3cccc4nsnc34)CC2)CC1 (stereo not drawn) returned TDP1 cell CPT -29%, ClpP mod -1%, DT40 TDP1 no CPT inconclusive and TDP1 inh -3%.
For O=C(C1CCN(S(=O)(=O)c2cccc3nonc23)CC1)N1CCN(c2ccccc2)CC1 the results were TDP1 cell CPT inconclusive, ClpP mod 1%, DT40 TDP1 no CPT 23µM* and TDP1 inh 3%.
